Results reported in the supplement of paper PMC13392028.
In all, about 4,100 sequences were measured (“RBNS R-value (6-mer enrichment in protein-bound RNA vs input library)”: median about 0.96, highest 2% from about 2.4 on). The list comes from a sample in which the highest values are over-represented; it also holds similar and randomly drawn sequences.

Test system: PyIESI-1 RRM domain (Plasmodium yoelii PY17X_0911200 aa 795-956, GST fusion)
Assay: RBNS R-value (6-mer enrichment in protein-bound RNA vs input library) (ratio); higher = stronger binding preference; the methods of the paper give 50 / 100 / 500 nM protein instead
Protocol: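 RNA Bind-n-Seq: recombinant GST-tagged IESI-1 RRM domain was incubated at room temperature with a random 40-nt in vitro transcribed RNA library at 250, 500 or 1000 nM protein. Bound RNA was pulled down on glutathione beads and sequenced. R-value is the enrichment of each 6-mer in the bound RNA relative to the input library. Each 6-mer sits inside the random 40-mer context, not as an isolated oligo. Values are replicate 1 only.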

Sequence	RBNS R-value (protein concentration: 250 nM)	RBNS R-value (protein concentration: 500 nM)	RBNS R-value (protein concentration: 1000 nM)
UUGAUA	4.42	4.38	4.81
GAUACC	1.83	1.85	1.99
UGAUUA	6.31	5.88	6.3
ACAUUG	1.19	1.17	1.2
UGAUCA	2.37	2.38	2.64
AACCUG	1.37	1.36	1.38
UAGGAG	0.934	0.936	0.887
ACGAUG	2.5	2.46	2.59
GAAUGU	0.999	1	0.972
CGUGAG	0.911	0.913	0.868
CGAUCU	1.15	1.15	1.19
AAUUUU	1.02	1.02	1.06
AGAUGC	1.47	1.52	1.65
GACAAC	1.09	1.07	1.07
UCGGAA	0.911	0.907	0.87
UAUGAG	0.865	0.899	0.898
UAUUGA	1.66	1.61	1.65
ACCCAG	1.32	1.27	1.32
UGAUUG	5.45	4.95	4.94
UGCUCA	0.956	0.977	1
UAUGAC	0.93	0.947	0.974
UGCCUC	1.11	1.13	1.19
CUGCAU	0.892	0.929	0.917
AAUUCC	1.12	1.09	1.12

Sequence	RBNS R-value (protein concentration: 250 nM)	RBNS R-value (protein concentration: 500 nM)	RBNS R-value (protein concentration: 1000 nM)
UGGAUU	1.02	1.04	1.01
UCCAGU	0.838	0.85	0.831
AAUUCG	1.08	1.08	1.08
AUGAUG	8.6	7.43	7.47
UAUGGC	1.41	1.37	1.34
CCUAGC	0.86	0.888	0.886
AGGAUC	0.785	0.788	0.757
AGCUCC	0.982	0.991	1
GCGAUU	2.19	2.21	2.28
AGAUUC	1.47	1.49	1.58
UGUGAU	3.77	3.62	3.78
ACUGCG	1.12	1.13	1.13
GUUGAG	0.856	0.907	0.877
UACUAC	0.519	0.53	0.491
UUGCAC	1.32	1.29	1.31
CGAUUU	2.59	2.56	2.71
UUGACA	1.57	1.54	1.56
GAGGAG	1.12	1.09	1.02
AUUUGU	1.19	1.18	1.16
UCACCA	0.862	0.849	0.9
CAAUGA	2.27	2.18	2.28
UAGAUC	0.818	0.834	0.838
GCGCAG	1.01	1.03	1.03
GGGCUU	1.01	1.02	1.01

Sequence	RBNS R-value (protein concentration: 250 nM)	RBNS R-value (protein concentration: 500 nM)	RBNS R-value (protein concentration: 1000 nM)
GAUUAG	2.44	2.41	2.5
CAGUGA	1.6	1.58	1.62
GUGAUU	4.55	4.24	4.44
CAGAUA	0.96	0.988	1.02
GUGAUG	5.06	4.7	4.68
UUCUUU	0.927	0.977	1
UAUGAA	0.826	0.838	0.811
AUUGAC	1.45	1.46	1.49
UCGCGU	0.843	0.85	0.835
AAUUUG	1.6	1.54	1.6
CCGGUC	0.872	0.923	0.916
GUGAAU	0.995	1	0.944
AACAUA	0.429	0.465	0.417
GUGAUA	2.97	2.94	3.2
AAUUCU	1.06	1.05	1.06
GAUGGC	3.56	3.12	3.1
AAUCCC	0.954	0.955	0.949
GAUUCG	2.64	2.49	2.51
AGAUUA	1.09	1.16	1.25
UAGAUG	1.64	1.65	1.73
AUUUGA	2.85	2.67	2.75
UAAUGA	1.69	1.65	1.71
AGAUUU	1.72	1.72	1.83
GCAGUG	1.11	1.14	1.12

Sequence	RBNS R-value (protein concentration: 250 nM)	RBNS R-value (protein concentration: 500 nM)	RBNS R-value (protein concentration: 1000 nM)
UUGAUU	7.23	6.65	6.84
GCGAUG	2.65	2.56	2.65
UUUACC	0.764	0.778	0.794
CAUGUU	0.726	0.757	0.737
GAUGGU	1.92	1.85	1.9
AAAGCA	0.883	0.885	0.861
GAUAUU	1.57	1.65	1.77
CGUGAA	0.949	0.925	0.895
GACGAG	1.19	1.18	1.13
AAUGUU	0.8	0.836	0.819
GGAUCA	0.767	0.764	0.736
GCUGAU	3.92	3.7	3.79
UGAUCC	2.58	2.6	2.82
CAUUGA	2.25	2.16	2.24
GAUUCA	2.85	2.7	2.92
UGUGAC	1.17	1.18	1.16
GAUUUA	2.58	2.52	2.7
UAUACC	0.57	0.601	0.592
CCCUCC	1.15	1.13	1.17
GGGGGA	1.03	1.05	1.01
ACGCUG	1.14	1.13	1.13
AGUGUA	0.664	0.68	0.657
UCUGAU	4.51	4.2	4.42
AAUGAC	1.19	1.23	1.25
